SARS PLpro yeast = qHTS of Yeast-based Assay for SARS-CoV PLP. S. cerevisiae expressing SARS-CoV PLpro, growth rescue. Potency, µM (doses to about 32.9 µM), without a hit: top-dose activity, positive = growth rescue, usual class: activators. hit rate 0.19% among 330,000. AID 485353, 2010; calls by dose curve; also: potency is read from the fitted curve at half-maximal effect; 0% is about no effect; nearly all actives have a fitted effect of over 55% in size
AMA1-RON2 inh = qHTS for Inhibitors of AMA1-RON; Towards Development of Antimalarial Drug Lead: Primary Screen; Plasmodium falciparum AMA1 (3D7) - RON2 peptide interaction; AlphaScreen AMA1-biotinylated RON2 peptide binding; Potency, µM (top dose mostly 58.2 µM), for inactives: at the highest dose activity change, negative = inhibition, usual class: inhibitors; hit rate 0.2% among 360,000; AID 720542, 2013;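 also: potency is read from the fitted curve at half-maximal effect; 0% = vehicle wells and -100% = peptide control; nearly all actives have a fitted effect of over 45% in size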
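AMA1 (3D7) with his tag at 25 nM final met compounds first, then biotinylated RON2 peptide at 25 nM; detection used donor plus acceptor beads, 10 µg/mL apiece, read by AlphaScreen after 30 min at room temperature.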
Pf growth 96h = Primary qHTS for delayed death inhibitors of the malarial parasite plastid, 96 hour incubation; hit rate 6.9% among 320,000; Potency, µM (series often up to 28.7 µM), for inactives: top-dose activity change, negative = inhibition, most hits filed as inhibitors; P. falciparum luciferase reporter growth, 96 h; also: potency is read from the fitted curve at half-maximal effect; % is scaled to controls: 0 for no effect and ±100 for the full control effect
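Two parasite generations (96 h, 37 C, 5% CO2) of compound exposure in infected erythrocytes (0.05% parasitemia, 2% hematocrit). Luciferase-reporter P. falciparum; decreased luminescence indicates inhibited growth, aimed at apicoplast-acting delayed death.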
Pf growth 48h = Primary qHTS for delayed death inhibitors of the malarial parasite plastid, 48 hour incubation. P. falciparum luciferase growth in erythrocytes, 48 h. Potency, µM (titrated, usually from 28.7 µM), for the others: at the top dose activity change, negative = inhibition, hits mostly inhibitors. hit rate 5.9% among 310,000. AID 504832, 2011; also: potency is read from the fitted curve at half-maximal effect; % is scaled to controls: 0 for no effect and ±100 for the full control effect
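Here the parasites carry a stable luciferase gene and grow inside erythrocytes in Albumax-based RPMI medium with compound for one erythrocytic cycle. Activity is scored as loss of luminescent signal.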
Cycloheximide cs = Cycloheximide Counterscreen for Small Molecule Inhibitors of Shiga Toxin; hit rate 12% among 300,000; AID 2314, 2010; cell reporter, cycloheximide protein synthesis inhibition counterscreen; max response, %; in the data active = max response mostly above about 13%, no sharp cut-off; inactive = mostly below about 14%; also: read at 38.3 µM for the half of the compounds with a filed dose; 0% is about no effect
Shiga inhibitor = A qHTS for Small Molecule Inhibitors of Shiga Toxin; Vero cells, Shiga toxin protein synthesis inhibition reporter; inhibition, % at 38.7 µM; hit rate 9.2% among 290,000; AID 2315, 2010; in the data active = inhibition mostly above about 28%, no sharp cut-off; inactive = mostly below about 43%; also: 0% is about no effect
The depositor's hits bear a star; i = inactive; ? = inconclusive; . = no result given; [ ] = dose if it differs, or a comment. Hits are enriched below; roughly 19% of the tested compounds scored in any of these assays. Unless noted, calls follow the shape of the dose curve; as a rule, active = well fitted curve in the direction sought with a large enough effect; inconclusive = small, poorly fitted or top-dose-only effect, or another doubt; inactive = no such curve, though single readings can be large; an effect the other way counts as inactive or inconclusive.

SMILES	SARS PLpro yeast	AMA1-RON2 inh	Pf growth 96h	Pf growth 48h	Cycloheximide cs	Shiga inhibitor
O=C(NC1CC2CCCC(C1)N2C1CC1)NC12CC3CC(CC(C3)C1)C2 (stereo not given)	7%	.	-2%	-15%	-3	-5
CN(C)c1ccc(C(CNC(=O)c2ccc(-c3ccccc3)cc2)N2CCOCC2)cc1 (stereo not given)	0%	.	?	13µM*	.	.
Cc1ccc2nc(NC(=O)C3CCN(S(=O)(=O)c4cnc[nH]4)CC3)sc2c1	?	-17%	12µM*	60%	-2	6
CCN(CC)c1ccc(NC(=S)NC(=O)C2CCC2)cc1	13%	-12%	12µM*	-29%	14	28
O=C(O)Cc1ccc(NC(=O)c2ccc(NC(=O)c3ccco3)cc2)cc1	1%	-8%	9%	.	-1	18
Cn1c(=O)c2c(nc(CN3CCN(C(=O)c4ccco4)CC3)n2Cc2ccccc2F)n(C)c1=O	3%	9%	1.5µM*	.	-8	-17
CCOc1ccc(-c2ccc(C3=CC(=O)C[C@H](c4ccc(F)cc4)C3)cc2)cc1	.	10%	.	.	.	.
CCS(=O)(=O)c1nc(S(=O)(=O)c2ccc(Cl)cc2)c(NCc2ccccn2)s1	-1%	21%	-19%	-18%	-4	-6
O=C(/C=C/c1ccccc1[N+](=O)[O-])Nc1ccc(S(=O)(=O)Nc2ncccn2)cc1	1%	-5%	?	?	1	3
COc1ccc(NC(=O)CSc2nnc(-c3cccnc3)o2)cc1	6%	5%	15%	.	-1	-5
COCC(C)n1c(SCC(=O)Nc2nccs2)nc2ccccc2c1=O (stereo not given)	1%	3%	39%	25%	.	.
COCc1c(C(=O)N/N=C(/C)c2ccc(OCc3ccccc3)cc2)nnn1-c1nonc1N	-8%	3%	47%	45%	23*	97*
CCOC(=O)C1CCCN(C2=NC(=O)/C(=C/c3ccc(O)c(OC)c3)S2)C1 (stereo not given)	0%	-7%	?	-6%[0.00184 µM]	14*	30
O=c1c2ccccc2sn1-c1cc(S(=O)(=O)N2CCOCC2)ccc1N1CCOCC1	8%	16%	10%	3.7µM*	-3	-17
c1ccc2c(c1)ncn2-c1ncnc2sc3c(c12)CCCC3	3%	13%	-1%	19%	-5	-34
OC1(c2ccc(Cl)cc2)CCN(Cc2cn[nH]c2-c2ccc(F)cc2)CC1	0%	-2%	?	13µM*	-2	-5
Cc1nc2cc(N=NC3=C(O)CCCC3=O)ccc2s1	-37%	-16%	43%	15%	61*	89*
CCN(CC)S(=O)(=O)c1ccc(N2CCCC2)c(NC(=O)C2=COCCO2)c1	-1%	-12%	-20%	15%	.	.
COC(=O)Cn1nc(-c2ccc(C)cc2)c2ccccc2c1=O	-33%	2%	4%	-15%	1	-4
CC(C)(C)NC(=O)NC(=O)COC(=O)c1ccco1	6%	-3%	98%	14%	-2	-2
CN(C)c1ccc(NS(=O)(=O)c2cc(Cl)ccc2Cl)cc1	14%	?	?	71%	21*	33
CCN(C(=O)COC(=O)c1c(C)nn(-c2ccccc2)c1C)C1CCS(=O)(=O)C1 (stereo not given)	0%	-2%	111%	98%	16*	43*
Cc1ccc(-c2csc(NC(=O)c3ccccc3F)c2C(=O)O)cc1	0%	-1%	90%	37%	39*	100*
CC1(C)CC(NCc2cccc([N+](=O)[O-])c2)CC(C)(C)N1	1%	2%	29%	0%	17*	36
O=[N+]([O-])c1nn(-c2ccc3c(c2)OCCO3)n(O)c1=NCCCO	3%	5%	42%	24%	18*	48*
SMILES	SARS PLpro yeast	AMA1-RON2 inh	Pf growth 96h	Pf growth 48h	Cycloheximide cs	Shiga inhibitor
Cc1ccc(NC(=O)CSc2nsc(SCC(=O)Nc3ccc(C)cc3C)c2C#N)c(C)c1	-10%	1%	8%	5%	-2	-2
COc1ccccc1C(=O)N/N=C(\C)CC(=O)Nc1ccc2c(c1)OCCO2	-1%	23%	?	18%	9	30
C=CCNC(=S)Nc1ccc2cn[nH]c2c1	0%	2%	25%	0%	2	-8
COc1ccc(C2/C=C\CN(C(=O)C3CC3)CC(=O)N2Cc2ccc(F)cc2)cc1 (stereo not given)	-3%	1%	54%	35%	33	53
CCCn1c(SCCC(=O)O)nc2ccccc21	1%	-14%	414%	39%	-1	-9
COc1cccc(CC(=O)Nc2ncc(C)s2)c1	1%	-2%	-7%	2%	11	24
Nc1ncccc1C(=O)OCC(=O)NC1CCCCCC1	-1%	24%	25%	29%	.	.
COc1ccc(S(=O)(=O)N(Cc2nc3ccccc3c(=O)[nH]2)C2CCCC2)cc1	2%	38%	.	-29%	9	-24
C/C(=N\NC(=O)c1ccccc1O)c1cccs1	-12%	14%	108%	i	32*	56*
Cc1cc(=S)n(-c2ccccc2)n1C	-2%	-3%	12%	0%	16	39*
CC(C)(C)C(=O)NC(=O)Nc1ccccc1C(F)(F)F	2%	-11%	21%	34%	11*	20
O=C(CCNC(=O)c1ccc([N+](=O)[O-])cc1)Nc1ccc(F)cc1F	1%	-2%	58%	25%	13	20
Cc1ccc(N2CCN(C(=O)N3CCOCC3)CC2)c(C)c1	-7%	4%	?	8%	2	13
CC(C)CC(=O)Nc1cccc(-c2nc3ccccc3[nH]2)c1	0%	-2%	-3%	86%	14*	16
O=C(O)C1(c2ccccc2)CCN(S(=O)(=O)c2cccc(Cl)c2)CC1	-1%	1%	23%	26%	-1	30
O=C(CCC1CCCC1)NCCS(=O)(=O)N1CCN(c2ccc(F)cc2)CC1	.	1%	-9%	?	.	.

Screens: PubChem BioAssay, National Center for Advancing Translational Sciences (NCATS)
